For 14 compounds, growth results are on record in PubChem BioAssay (NCI).

Molecules are shown by their SMILES. This is part of a sample that, as a whole, favours compounds with a hit. Of some 83,000 tested, about 20% had one in any assay.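 Results are percent growth after 48 hours of single-concentration exposure. 100 means growth as in untreated cells, lower positive values show inhibition; negative values down to -100 show cell death.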 Activity calls are given as the source filed them. How the source made its calls: active means growth percent below 10; inactive means the rest.

The subject of the experiment is HL-60(TB) leukemia. As to the kind of experiment: NCI-60 one-dose screen, 48 h (100 = growth as untreated, 0 = no growth, -100 = all killed). The settings on record: 10 µM unless noted.
Take `COc1cc(C2CC(c3cccc(Nc4ccncc4)c3)=NN2C(C)=O)cc(OC)c1OC` (centres undefined): the growth was 94.6% (inactive).

As to `C=C1C(=O)O[C@H]2[C@H]1CC/C(COC(=O)NCc1nc3ccccc3[nH]1)=C\CC[C@@]1(C)O[C@@H]21`, the growth is 17% (inactive).

As to `O=C1c2cccnc2C(=O)c2nc3cc(N4CCN(C5CC5)CC4)ccc3nc21`, the growth was -43.1% (active).

With `COc1ccc(-c2nn(-c3cccc(NC(=O)Nc4ccccc4)c3)cc2-c2ccncc2)cc1Cl`, the growth was -10.6% (active). As to `COc1cc(/C=C/C(=O)c2cccc(-n3cc(-c4ccc(Cl)cc4)[nH]c3=O)c2)ccc1O`, the growth was -19.9% (active). In the case of `COc1cc(-c2cc3ncccc3c3nc(OCCN(C)C)c4cccnc4c23)cc(OC)c1OC`, the growth is 36.9% (inactive). As for `CCc1ccc(C2=C/C(=C/c3ccc(Cl)cc3)C(=O)N2CCc2ccc(S(N)(=O)=O)cc2)cc1`, the figure is -18.9% (active); as for `O=C1CSC(=S)N1CCc1ccc(O)cc1`, 92% (inactive); as for `CC1CCN(CCCCCOc2ccc3oc4ccc(Cl)cc4c(=O)c3c2)CC1`, 39.6% (inactive). For `O=C(NC1CCN(Cc2ccccc2)CC1)c1cc(-c2cccnc2)nc2ccc(Cl)cc12`, the growth is 73.9% (inactive). For `O=S(=O)(NCCCNc1nccc(-c2c(-c3cccc(F)c3)nc3occn23)n1)c1cccc2ccccc12`, the growth was -26.8% (active). On to `COc1cccc(NC(=O)Nc2ccc(Nc3ncnc4sc5c(c34)CCN(C(=O)CCl)C5)cc2)c1`, for which the growth was 90% (inactive). As for `COc1ccc(N)c(N)c1`, the growth was 84.9% (inactive). As for `CC(C)(Cl)CCC1=C(Cl)C(=O)c2ccccc2C1=O`, the growth was -10.1% (active).
